Tests used:
Assay in all cases: log2 ratio of Biotin-Ahx-Ub-VS probe labelling (fragment/DMSO); higher = less target engagement (more negative = stronger competition), active = hit call of the paper (q ≤ 0.05, log2 ratio ≤ -1)
Conditions in all cases: compound concentration: 200 uM; treatment time: 3 h
USP42 = molecular target: T1, USP42 (UniProt Q9H9J4)
T1 sequence (whole entry): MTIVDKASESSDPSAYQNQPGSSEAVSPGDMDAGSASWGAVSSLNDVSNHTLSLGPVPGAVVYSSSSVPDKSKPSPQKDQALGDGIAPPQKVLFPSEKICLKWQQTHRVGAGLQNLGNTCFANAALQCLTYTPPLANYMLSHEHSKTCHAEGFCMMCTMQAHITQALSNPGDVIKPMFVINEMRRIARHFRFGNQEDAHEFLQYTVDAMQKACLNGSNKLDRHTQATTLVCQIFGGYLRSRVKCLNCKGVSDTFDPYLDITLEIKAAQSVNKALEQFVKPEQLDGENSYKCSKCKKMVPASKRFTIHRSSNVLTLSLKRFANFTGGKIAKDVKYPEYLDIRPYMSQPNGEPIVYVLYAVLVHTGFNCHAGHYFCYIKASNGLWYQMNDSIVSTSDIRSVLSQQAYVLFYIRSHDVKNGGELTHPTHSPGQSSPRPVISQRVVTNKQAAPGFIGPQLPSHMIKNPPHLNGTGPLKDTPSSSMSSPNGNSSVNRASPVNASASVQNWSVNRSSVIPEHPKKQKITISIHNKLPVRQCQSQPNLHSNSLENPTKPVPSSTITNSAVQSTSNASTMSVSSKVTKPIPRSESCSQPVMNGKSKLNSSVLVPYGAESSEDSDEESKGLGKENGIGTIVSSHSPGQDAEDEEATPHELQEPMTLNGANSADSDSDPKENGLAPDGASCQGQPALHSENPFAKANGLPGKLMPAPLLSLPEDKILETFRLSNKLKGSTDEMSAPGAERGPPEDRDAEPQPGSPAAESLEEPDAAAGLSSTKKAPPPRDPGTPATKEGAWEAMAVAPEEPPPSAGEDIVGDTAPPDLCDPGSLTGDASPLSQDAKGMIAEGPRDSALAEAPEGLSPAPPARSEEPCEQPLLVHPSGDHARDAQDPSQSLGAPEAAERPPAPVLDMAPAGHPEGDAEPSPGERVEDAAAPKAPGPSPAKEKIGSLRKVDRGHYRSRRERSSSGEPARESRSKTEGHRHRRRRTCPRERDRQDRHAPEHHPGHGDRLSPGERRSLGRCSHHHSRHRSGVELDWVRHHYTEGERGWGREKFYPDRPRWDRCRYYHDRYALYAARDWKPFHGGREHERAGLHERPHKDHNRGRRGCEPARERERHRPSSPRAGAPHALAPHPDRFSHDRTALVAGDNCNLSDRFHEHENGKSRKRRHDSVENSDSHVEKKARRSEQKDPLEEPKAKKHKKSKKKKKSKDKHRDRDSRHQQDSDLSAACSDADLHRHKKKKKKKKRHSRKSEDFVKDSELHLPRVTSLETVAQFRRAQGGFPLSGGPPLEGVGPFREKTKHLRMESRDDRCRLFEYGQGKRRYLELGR
Procedure, shortened: (§1)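 HEK293T lysate (495 µg per sample, in Tris/CHAPS/IGEPAL buffer with protease inhibitors) was exposed in triplicate for 3 h to fragment at 200 µM or to vehicle, then to Biotin-Ahx-Ub-VS at 0.5 µM final for 1 h. Labelled DUBs were enriched on NeutrAvidin, digested with LysC and trypsin, and analysed by diaPASEF LC-MS/MS. Spectronaut label-free quantities were normalised to the global median, and values are average log2 ratios of fragment over vehicle from an unpaired t-test. Only proteins with ≥2 unique peptides were used.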

USP46 = USP46 (UniProt P62068)
Procedure, shortened: as §1

USP47 = molecular target: T2, USP47 (UniProt Q96K76)
T2 sequence (whole entry): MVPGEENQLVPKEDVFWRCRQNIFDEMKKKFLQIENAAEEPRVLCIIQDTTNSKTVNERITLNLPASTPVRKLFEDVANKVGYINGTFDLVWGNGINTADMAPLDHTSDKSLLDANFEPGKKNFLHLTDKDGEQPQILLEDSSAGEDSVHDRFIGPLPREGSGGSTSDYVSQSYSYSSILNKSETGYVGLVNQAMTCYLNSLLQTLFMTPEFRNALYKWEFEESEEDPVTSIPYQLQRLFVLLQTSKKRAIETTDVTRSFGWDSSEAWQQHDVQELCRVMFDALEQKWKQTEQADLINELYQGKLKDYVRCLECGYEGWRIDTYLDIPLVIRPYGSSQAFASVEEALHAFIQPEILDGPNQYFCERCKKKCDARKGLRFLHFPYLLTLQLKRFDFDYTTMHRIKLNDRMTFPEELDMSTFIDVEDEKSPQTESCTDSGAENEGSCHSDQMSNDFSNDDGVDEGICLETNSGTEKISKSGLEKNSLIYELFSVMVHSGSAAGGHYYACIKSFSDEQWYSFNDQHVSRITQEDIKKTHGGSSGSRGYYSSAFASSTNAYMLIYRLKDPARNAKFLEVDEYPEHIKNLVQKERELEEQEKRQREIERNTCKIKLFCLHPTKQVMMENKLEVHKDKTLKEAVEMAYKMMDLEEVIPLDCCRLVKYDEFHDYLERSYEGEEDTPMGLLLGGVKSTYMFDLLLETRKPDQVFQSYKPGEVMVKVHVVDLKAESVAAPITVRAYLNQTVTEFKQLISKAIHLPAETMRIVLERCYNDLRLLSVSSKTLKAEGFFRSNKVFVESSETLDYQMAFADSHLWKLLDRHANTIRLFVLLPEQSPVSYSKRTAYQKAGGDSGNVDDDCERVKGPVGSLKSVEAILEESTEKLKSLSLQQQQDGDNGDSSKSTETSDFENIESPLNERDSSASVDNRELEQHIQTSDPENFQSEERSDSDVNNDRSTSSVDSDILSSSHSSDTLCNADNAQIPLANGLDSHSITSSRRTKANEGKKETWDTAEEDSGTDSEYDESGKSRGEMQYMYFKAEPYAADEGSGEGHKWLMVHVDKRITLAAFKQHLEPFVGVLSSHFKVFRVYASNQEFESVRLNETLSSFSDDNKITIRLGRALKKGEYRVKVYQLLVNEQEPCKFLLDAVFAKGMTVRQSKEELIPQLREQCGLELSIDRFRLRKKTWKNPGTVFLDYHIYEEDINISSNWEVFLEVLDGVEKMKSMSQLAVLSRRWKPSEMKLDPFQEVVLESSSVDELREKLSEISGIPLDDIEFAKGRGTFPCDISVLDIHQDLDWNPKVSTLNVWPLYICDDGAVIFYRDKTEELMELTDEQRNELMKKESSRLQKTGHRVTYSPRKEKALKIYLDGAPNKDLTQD
Procedure, shortened: as §1

USP48 = molecular target: T3, USP48 (UniProt Q86UV5)
T3 sequence (whole entry): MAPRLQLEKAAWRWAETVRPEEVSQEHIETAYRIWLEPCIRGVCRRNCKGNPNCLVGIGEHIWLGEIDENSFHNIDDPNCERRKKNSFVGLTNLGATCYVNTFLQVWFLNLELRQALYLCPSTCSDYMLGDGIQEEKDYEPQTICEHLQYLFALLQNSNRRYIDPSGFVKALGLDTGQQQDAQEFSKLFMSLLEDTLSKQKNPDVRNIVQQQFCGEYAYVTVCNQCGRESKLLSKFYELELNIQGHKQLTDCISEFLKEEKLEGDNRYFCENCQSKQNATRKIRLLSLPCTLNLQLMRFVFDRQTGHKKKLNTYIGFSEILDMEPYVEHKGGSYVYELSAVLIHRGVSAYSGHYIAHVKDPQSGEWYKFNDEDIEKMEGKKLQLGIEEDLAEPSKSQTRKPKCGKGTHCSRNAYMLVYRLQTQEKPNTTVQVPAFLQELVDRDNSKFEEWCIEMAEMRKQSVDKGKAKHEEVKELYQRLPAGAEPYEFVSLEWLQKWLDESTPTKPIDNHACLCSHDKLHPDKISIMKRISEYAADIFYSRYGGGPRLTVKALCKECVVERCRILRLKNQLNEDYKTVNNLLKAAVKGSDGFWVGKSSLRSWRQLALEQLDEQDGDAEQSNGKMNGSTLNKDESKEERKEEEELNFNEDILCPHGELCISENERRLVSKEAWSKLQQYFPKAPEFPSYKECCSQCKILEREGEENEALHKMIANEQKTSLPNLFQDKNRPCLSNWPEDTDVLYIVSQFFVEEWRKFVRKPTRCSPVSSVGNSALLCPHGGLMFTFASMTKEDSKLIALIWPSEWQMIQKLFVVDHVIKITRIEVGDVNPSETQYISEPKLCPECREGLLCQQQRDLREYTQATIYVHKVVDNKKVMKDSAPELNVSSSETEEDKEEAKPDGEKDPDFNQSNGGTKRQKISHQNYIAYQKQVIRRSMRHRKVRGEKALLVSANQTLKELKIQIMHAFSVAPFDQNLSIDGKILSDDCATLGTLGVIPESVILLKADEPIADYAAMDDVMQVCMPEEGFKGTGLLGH
Procedure, shortened: as §1

USP5 = molecular target: T4, USP5 (UniProt P45974)
T4 sequence (whole entry): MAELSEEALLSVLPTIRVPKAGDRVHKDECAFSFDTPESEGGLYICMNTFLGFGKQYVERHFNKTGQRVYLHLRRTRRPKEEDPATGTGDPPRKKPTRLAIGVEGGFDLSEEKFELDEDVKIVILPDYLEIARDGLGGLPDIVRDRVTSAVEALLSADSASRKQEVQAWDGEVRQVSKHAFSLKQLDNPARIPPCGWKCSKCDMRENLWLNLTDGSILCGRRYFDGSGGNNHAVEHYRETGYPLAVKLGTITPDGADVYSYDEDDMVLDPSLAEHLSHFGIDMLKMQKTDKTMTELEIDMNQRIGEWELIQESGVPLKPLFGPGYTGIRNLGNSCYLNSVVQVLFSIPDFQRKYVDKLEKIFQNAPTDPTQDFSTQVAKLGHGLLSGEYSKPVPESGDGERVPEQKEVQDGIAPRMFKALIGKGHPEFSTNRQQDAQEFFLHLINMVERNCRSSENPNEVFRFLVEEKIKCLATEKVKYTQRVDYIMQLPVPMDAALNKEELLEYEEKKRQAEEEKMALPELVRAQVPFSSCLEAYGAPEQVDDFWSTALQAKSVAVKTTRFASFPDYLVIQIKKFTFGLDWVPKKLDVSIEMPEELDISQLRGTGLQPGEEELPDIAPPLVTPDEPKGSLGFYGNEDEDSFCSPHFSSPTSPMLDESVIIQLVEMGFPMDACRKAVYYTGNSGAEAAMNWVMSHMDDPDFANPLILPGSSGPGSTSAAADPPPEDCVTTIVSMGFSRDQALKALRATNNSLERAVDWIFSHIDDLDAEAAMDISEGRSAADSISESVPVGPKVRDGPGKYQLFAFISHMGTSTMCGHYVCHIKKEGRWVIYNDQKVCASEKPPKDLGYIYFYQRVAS
Procedure, shortened: as §1

USP54 = USP54 (UniProt Q70EL1)
Procedure, shortened: as §1

USP7 = USP7 (UniProt Q93009)
Procedure, shortened: as §1

USP8 = molecular target: T5, USP8 (UniProt P40818)
T5 sequence (whole entry): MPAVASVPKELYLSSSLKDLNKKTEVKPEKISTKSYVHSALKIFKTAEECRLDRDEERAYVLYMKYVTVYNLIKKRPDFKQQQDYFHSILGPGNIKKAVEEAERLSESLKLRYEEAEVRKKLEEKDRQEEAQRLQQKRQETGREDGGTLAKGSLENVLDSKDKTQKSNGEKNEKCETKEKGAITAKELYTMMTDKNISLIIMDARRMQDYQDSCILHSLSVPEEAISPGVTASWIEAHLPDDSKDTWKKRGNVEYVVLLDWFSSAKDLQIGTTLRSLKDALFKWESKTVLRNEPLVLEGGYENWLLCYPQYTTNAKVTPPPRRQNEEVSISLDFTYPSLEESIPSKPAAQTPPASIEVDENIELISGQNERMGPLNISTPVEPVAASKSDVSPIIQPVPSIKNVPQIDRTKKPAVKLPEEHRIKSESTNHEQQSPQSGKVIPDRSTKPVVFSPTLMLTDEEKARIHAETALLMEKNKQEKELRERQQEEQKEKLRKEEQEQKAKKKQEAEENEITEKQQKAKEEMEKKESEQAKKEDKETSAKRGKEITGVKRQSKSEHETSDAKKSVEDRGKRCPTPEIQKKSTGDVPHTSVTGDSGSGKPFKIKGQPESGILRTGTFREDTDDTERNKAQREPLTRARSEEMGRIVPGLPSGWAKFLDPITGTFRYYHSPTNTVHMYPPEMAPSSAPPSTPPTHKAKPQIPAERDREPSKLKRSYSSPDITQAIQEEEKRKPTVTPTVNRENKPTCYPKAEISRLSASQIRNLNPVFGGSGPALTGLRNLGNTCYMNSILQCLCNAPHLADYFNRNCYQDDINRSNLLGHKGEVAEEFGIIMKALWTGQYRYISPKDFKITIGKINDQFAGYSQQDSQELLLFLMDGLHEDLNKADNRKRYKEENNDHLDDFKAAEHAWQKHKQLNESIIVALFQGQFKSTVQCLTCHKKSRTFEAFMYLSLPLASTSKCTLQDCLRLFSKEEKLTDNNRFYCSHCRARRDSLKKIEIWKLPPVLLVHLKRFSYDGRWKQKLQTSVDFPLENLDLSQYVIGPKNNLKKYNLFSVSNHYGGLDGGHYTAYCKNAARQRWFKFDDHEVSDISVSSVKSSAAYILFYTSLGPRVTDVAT
Procedure, shortened: as §1

USP9X = USP9X (UniProt Q93008)
Procedure, shortened: as §1

UniProt O00487 = molecular target: UniProt O00487
Procedure, shortened: as §1

Measured: log2 ratio of Biotin-Ahx-Ub-VS probe labelling

Chain of USP9X (Q93008 whole entry): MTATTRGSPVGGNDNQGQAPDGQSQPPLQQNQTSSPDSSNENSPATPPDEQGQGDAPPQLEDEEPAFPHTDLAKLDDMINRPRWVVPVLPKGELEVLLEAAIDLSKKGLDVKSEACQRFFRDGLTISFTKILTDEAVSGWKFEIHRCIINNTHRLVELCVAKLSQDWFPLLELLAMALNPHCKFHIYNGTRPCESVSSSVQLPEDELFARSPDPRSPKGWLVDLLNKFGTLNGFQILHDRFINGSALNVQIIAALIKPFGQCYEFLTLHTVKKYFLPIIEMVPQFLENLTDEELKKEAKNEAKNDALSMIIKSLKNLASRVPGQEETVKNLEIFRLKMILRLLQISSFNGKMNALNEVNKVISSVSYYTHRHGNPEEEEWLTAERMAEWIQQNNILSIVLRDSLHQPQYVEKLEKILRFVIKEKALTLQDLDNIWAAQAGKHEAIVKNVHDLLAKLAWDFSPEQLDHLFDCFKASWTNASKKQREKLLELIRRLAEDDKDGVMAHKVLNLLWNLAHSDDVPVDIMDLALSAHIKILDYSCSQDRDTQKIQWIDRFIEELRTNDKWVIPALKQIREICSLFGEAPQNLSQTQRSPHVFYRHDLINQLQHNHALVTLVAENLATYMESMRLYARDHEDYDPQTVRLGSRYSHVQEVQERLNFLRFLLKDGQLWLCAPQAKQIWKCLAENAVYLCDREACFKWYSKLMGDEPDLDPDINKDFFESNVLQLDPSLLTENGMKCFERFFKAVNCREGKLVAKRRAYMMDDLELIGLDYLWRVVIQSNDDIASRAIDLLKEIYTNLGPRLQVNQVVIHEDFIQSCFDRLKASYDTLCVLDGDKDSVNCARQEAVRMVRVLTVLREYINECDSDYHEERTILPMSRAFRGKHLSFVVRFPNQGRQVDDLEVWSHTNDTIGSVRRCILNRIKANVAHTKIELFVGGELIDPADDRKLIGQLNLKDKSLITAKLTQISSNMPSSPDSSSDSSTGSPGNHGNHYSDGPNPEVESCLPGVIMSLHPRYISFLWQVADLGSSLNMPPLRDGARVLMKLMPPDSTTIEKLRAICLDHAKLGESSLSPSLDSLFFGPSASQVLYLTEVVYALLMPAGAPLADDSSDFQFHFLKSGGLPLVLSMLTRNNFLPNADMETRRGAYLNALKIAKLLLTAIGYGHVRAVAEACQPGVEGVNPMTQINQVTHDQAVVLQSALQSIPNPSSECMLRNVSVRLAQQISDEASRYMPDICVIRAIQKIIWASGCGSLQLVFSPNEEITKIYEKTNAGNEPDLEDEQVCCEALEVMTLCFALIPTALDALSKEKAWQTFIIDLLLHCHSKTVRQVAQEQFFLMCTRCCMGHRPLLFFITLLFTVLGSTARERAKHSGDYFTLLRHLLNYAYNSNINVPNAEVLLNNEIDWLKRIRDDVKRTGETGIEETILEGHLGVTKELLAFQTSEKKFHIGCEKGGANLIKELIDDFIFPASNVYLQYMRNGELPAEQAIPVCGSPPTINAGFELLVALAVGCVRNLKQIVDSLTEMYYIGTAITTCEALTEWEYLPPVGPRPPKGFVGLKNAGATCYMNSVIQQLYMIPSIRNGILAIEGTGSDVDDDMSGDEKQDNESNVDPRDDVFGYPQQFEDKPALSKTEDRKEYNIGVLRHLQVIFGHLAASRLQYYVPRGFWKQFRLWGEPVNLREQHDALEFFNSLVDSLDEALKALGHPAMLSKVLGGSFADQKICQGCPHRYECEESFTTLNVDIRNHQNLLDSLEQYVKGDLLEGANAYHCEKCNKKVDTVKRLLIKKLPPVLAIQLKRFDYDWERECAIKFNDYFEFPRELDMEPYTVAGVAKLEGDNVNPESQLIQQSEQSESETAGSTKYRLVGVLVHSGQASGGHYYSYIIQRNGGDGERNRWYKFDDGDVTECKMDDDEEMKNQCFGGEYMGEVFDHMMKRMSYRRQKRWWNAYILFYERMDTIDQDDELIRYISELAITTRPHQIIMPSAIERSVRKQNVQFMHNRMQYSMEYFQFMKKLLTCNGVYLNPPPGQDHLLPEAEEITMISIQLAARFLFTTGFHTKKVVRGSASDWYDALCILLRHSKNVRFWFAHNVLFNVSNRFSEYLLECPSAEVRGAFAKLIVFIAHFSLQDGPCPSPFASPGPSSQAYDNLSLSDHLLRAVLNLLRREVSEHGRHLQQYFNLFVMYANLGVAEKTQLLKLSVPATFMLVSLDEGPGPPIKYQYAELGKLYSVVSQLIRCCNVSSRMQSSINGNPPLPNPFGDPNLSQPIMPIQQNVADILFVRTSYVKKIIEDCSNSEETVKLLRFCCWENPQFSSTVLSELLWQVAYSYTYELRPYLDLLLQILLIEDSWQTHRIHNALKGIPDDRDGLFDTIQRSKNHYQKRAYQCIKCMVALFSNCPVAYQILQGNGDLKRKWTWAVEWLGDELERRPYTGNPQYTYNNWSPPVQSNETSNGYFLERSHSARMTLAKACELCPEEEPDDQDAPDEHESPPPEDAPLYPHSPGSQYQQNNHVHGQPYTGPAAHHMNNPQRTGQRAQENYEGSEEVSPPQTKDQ
Chain of USP7 (Q93009 whole entry, looked up): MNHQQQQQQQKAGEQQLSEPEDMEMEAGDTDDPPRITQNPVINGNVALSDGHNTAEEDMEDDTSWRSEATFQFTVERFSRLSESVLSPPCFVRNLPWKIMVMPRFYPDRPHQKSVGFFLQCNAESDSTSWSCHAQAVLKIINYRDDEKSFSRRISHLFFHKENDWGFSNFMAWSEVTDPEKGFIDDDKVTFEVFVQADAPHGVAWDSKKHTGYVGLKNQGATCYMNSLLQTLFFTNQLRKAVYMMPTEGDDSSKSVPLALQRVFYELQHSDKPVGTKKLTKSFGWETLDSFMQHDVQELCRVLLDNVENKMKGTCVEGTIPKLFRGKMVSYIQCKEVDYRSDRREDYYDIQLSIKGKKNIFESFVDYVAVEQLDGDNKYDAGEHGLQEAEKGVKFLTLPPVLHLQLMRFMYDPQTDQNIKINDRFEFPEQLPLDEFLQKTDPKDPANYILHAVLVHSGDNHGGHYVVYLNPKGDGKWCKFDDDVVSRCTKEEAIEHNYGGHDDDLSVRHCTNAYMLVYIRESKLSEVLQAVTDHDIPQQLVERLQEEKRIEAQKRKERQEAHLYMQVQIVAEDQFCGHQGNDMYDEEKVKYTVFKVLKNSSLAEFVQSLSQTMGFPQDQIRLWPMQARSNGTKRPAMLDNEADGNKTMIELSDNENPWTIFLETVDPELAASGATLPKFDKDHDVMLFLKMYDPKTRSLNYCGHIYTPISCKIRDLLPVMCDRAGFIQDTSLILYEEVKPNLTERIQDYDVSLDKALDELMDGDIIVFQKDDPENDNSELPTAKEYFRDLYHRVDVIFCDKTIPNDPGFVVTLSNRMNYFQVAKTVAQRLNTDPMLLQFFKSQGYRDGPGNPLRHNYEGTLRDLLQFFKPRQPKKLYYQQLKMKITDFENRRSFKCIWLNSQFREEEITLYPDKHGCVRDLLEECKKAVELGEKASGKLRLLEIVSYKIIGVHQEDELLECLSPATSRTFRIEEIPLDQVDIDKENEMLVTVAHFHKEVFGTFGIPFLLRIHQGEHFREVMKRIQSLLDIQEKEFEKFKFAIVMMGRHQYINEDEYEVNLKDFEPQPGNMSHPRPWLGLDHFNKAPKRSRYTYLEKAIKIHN
Chain of USP46 (P62068 whole entry): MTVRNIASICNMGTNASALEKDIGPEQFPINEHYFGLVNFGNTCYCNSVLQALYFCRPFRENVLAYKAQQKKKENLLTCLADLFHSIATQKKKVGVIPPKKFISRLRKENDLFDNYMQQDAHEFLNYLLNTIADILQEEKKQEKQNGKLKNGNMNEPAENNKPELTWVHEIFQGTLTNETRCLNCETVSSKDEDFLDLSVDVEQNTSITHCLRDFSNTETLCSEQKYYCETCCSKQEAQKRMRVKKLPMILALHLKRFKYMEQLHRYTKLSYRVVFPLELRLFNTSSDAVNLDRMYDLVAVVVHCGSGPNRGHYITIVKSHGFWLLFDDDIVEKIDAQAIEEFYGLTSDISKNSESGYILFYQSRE
Chain of UniProt O00487 (O00487 whole entry): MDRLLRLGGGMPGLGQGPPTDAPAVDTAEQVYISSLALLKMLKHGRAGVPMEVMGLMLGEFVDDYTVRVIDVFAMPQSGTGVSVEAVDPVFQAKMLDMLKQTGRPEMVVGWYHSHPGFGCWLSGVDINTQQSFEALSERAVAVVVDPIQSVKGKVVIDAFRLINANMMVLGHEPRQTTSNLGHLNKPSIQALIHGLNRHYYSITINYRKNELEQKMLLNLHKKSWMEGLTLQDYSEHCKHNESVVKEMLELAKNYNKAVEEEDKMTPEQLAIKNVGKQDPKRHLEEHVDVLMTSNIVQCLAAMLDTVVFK

O=C(CCl)NCc1ccc2c(c1)OCO2
inactive: USP42 0.271 | USP46 0.12 | USP47 0.0619 | USP48 -0.33 | USP5 0.376 | USP54 0.581 | USP7 -0.297 | USP8 -0.155 | USP9X -0.147 | UniProt O00487 -0.108

— the supplement of paper PMC11732987, “Enantioselective OTUD7B fragment discovery through chemoproteomics screening and high-throughput optimisation” (Communications Chemistry, 2025)
